Compounds with a hit are over-represented: about 1.3% of the library has one in this group of screens.
Gli-Sufu antag: Gli-Sufu pathway antagonism | Sufu-KO-LIGHT fibroblasts, Gli luciferase reporter luminescence | inhibition, % at 5 µM | 340,000 tested, 0.74% active;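 active = inhibition above about 55%, limit read from the data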
NCOA2 inhibitor: human SRC2 (NCOA2) inhibition; Q15596; HEK293 GAL4-SRC2 luciferase reporter, luminescence; inhibition, % at 9 µM; 370,000 tested, 0.17% active; AID 651957;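 active = inhibition above the mean inhibition of all tested compounds plus 3 SD, set per campaign, cut at about 52% in these data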
SRC3 inh: inhibits human SRC3 coactivator; Q9Y6Q9; HEK293 GAL4-SRC3 luciferase reporter, luminescence; inhibition, % at 3.6 µM; 360,000 tested, 0.17% active; AID 588352;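 active = inhibition above a per-campaign cutoff, the mean of all compounds plus 3 SD, cut at about 60% in these data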;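 note: higher means less SRC3-driven luciferase light from the GAL4 reporter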
Target sequence (Q9Y6Q9 whole entry, looked up, the tested form may be a part): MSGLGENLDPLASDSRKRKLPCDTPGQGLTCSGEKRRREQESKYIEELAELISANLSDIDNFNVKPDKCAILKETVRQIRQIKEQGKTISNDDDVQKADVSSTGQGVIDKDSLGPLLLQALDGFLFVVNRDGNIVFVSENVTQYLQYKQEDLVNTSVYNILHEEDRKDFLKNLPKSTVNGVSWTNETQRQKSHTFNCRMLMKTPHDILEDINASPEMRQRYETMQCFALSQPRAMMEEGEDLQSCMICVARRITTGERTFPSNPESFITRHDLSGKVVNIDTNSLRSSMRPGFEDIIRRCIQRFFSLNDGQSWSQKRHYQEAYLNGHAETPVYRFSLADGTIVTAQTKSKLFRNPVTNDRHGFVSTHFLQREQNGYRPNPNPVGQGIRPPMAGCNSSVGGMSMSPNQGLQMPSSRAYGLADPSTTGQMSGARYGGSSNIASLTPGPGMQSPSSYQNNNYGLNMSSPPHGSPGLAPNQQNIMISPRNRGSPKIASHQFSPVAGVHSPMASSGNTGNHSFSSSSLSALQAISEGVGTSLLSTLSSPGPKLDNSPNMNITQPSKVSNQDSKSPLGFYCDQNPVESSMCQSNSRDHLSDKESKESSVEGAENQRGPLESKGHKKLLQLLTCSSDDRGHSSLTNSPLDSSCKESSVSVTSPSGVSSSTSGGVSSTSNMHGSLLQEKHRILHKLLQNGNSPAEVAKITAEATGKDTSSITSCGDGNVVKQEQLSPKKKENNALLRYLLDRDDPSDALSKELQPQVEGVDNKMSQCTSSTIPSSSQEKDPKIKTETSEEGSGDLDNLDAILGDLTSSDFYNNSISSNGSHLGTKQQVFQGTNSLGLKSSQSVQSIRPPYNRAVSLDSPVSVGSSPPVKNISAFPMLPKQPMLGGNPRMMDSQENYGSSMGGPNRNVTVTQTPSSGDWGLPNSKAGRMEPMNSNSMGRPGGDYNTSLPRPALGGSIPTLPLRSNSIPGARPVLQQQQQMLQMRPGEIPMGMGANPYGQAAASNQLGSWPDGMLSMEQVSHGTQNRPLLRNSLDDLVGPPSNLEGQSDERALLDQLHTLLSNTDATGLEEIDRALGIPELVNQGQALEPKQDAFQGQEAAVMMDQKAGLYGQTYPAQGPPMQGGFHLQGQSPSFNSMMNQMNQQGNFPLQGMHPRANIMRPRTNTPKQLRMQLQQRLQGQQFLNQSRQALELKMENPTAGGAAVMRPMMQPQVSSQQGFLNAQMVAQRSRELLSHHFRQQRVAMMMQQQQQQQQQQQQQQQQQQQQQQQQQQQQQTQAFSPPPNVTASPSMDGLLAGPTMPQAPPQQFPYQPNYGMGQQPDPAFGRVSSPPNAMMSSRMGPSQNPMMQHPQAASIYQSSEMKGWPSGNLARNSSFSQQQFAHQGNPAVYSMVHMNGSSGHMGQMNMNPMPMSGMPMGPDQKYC
NR2F2 inh: inhibitors of human COUP-TFII (NR2F2) | AID 686940 | 370,000 tested, 0.7% active | inhibition, % at 8.6 µM | HEK293T NGFI-A luciferase reporter, luminescence;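 active = inhibition above a per-plate cutoff, mean inhibition of test wells between control levels plus 3 SD, cut at about 38% in these data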;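 note: cells cotransfected with COUP-TFII expression vector driving the NGFI-A reporter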
LRH-1 inv ag: inverse agonists of human LRH-1 (NR5A2) | inhibition, % at 3.6 µM | O00482 | HEK293T StAR-luciferase reporter, LRH-1 transfected, 24 h | 360,000 tested, 0.13% active;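 active = inhibition above the mean inhibition of all tested compounds plus 3 SD, cut at about 73% in these data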
NCOA1 inh: inhibitors of human steroid receptor coactivator 1 (SRC1); HEK293 GAL4-SRC1 luciferase reporter, luminescence; inhibition, % at 3.6 µM; 360,000 tested, 0.12% active; AID 588354;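 active = inhibition above the campaign mean plus 3 SD, with each screening campaign given its own cutoff, cut at about 60% in these data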
Numbers stand for hits; – = inactive; · = not tested or not shown; ! = a repeat was not active.

SMILES	Gli-Sufu antag	NCOA2 inhibitor	SRC3 inh	NR2F2 inh	LRH-1 inv ag	NCOA1 inh
CCOc1cc2c(cc1OCC)C(c1ccc(OC)cc1)N(c1ccccc1)C(=O)C2 (stereo unspecified)	–	–	–	–	75.6	–
COC(=O)N1CCCC1c1cccc2[nH]cc(C)c12 (stereo unspecified)	·	–	·	–	·	·
CCN(c1cccc(C)c1)S(=O)(=O)c1ccc2c(c1)CCN2C(C)=O	–	–	–	–	–	–
C/C(=N\NC(=O)c1ccc(Cl)cc1)c1ccccn1	79.7	–	–	–	–	–
CC(C)CNC(=O)OCc1cn(Cc2cccc(Cl)c2)nn1	·	–	·	–	·	·
O=C(O)c1ccc(N/N=C/c2ccc(OC(=O)c3cccc(Cl)c3)cc2)cc1	60.8	–	–	–	–	–
CC(=O)C1=C(C)NC(SCC(=O)c2cc(Cl)ccc2Cl)=C(C#N)C1c1ccco1 (stereo unspecified)	69.3	–	–	–	–	–
COCCNC(=O)COc1ncnc2scc(-c3ccc(F)cc3)c12	–	–	–	–	–	–
CN(C)c1ccc(C(=O)OCc2ccccc2)cc1	–	–	–	–	–	–
CCC[C@H]1[C@@H](N(C)Cc2cccs2)CC[C@@]23CCCN2C(=O)CCC[C@@H]13	·	·	·	–	·	·
O=c1cnnc(N/N=C/c2ccccn2)[nH]1	74.4	–	83.1	–	91.6	66.0
Cc1cc(Cl)c(S(=O)(=O)N2CCN(c3ccc(F)cc3)CC2)cc1OCC(=O)NC1CCCCC1	58.2	–	–	–	–	–
Nc1ccc(-c2cnc(N)c(C(=O)c3cccnc3)n2)cn1	–	·	70.4	·	–	68.6
COc1cccc(C(=O)N/N=C(/c2ccccc2)c2ccccn2)c1	81.2	–	–	–	–	–
Nc1nc2ncc(CNc3ccc(C(=O)N[C@@H](CCC(=O)O)C(=O)O)cc3)nc2c(=O)[nH]1	–	–	–	–	–	–
O=C(Nc1ccc([N+](=O)[O-])cc1)c1ccc(Cn2cc([N+](=O)[O-])cn2)cc1	–	–	–	–	78.3	–
CCn1c2ccccc2c2cc(Nc3cc(C)nc4ncnn34)ccc21	62.2	–	–	–	–	–
Cc1ccc(C=NNC(=O)CSc2nc3sc4c(c3c(=O)n2-c2ccccc2)CCCC4)s1	·	–	·	–	·	·
CCc1nnc(NC(=O)c2cccc(C(=O)Nc3nnc(CC)s3)n2)s1	84.6	–	–	–	–	–
CC(C)n1cc(/C=C/c2cc[n+](C)cc2)c2ccccc21	71.0	–	–	–	–	–
NC(=S)n1[nH]c(-c2ccc([N+](=O)[O-])cc2)c(N=Nc2cccc(Cl)c2)c1=O	61.6	–	–	–	–	–
COc1ccc(-c2noc(CCC(=O)Nc3cccnc3)n2)cc1	–	–	–	–	–	–
CC1CN(CCCCOc2cccc(Oc3ccccc3)c2)CC(C)O1 (stereo unspecified)	–	–	–	–	–	–
CN(Cc1cnc2nc(N)nc(N)c2n1)c1ccc(C(=O)N[C@@H](CCC(=O)O)C(=O)O)cc1	56.8!	–	–	–	–	68.4!
CC(C)(C)OC(=O)NCc1ccc(CNC(=O)c2nc[nH]c2C(=O)NCc2ccc(CNC(=O)OC(C)(C)C)cc2)cc1	–	–	–	46.5	–	–
SMILES	Gli-Sufu antag	NCOA2 inhibitor	SRC3 inh	NR2F2 inh	LRH-1 inv ag	NCOA1 inh
Cn1c(/C=C/c2ccc(Cl)cc2Cl)c([N+](=O)[O-])c(=O)n(C)c1=O	–	–	75.5	–	–	–
CCN1CCN(Cc2ccc(NC(=O)c3ccc(C)c(NC(=O)c4cncc(-c5cccs5)c4)c3)cc2C(F)(F)F)CC1	72.3	·	–	·	–	–
COc1ccc(C(=O)N[C@H]2CC[C@@]34CCCN3C(=O)CCC[C@H]4[C@H]2C)cc1	·	·	·	–	·	·
COc1cccc(/C=N/NC(=O)c2ccc(-c3ccccc3)cc2)c1O	–	–	68.1	–	–	–
CN(c1cccnc1)c1ncnc2[nH]ncc12	–	–	–	–	–	–
N#Cc1ccccc1NCCCN1CCC(C(O)(c2ccccc2)c2ccccc2)CC1	·	–	·	–	·	·
COc1cc(/C=N/N(CCO)C2=NS(=O)(=O)c3ccccc32)cc(OC)c1OC	–	–	–	–	–	–
Cc1cc(=O)[nH]c(SCC(=O)Nc2ccc(Cl)cc2)n1	·	–	·	–	·	·
CCOC(=O)[C@]12CCCC3=C1N(CCC3)C(=O)[C@@H](CC(=O)NCCCCc1ccccc1)C2	·	–	·	–	·	·
O=C(CSc1nc2ccccc2n1Cc1ccccc1)NN=C/C=C/c1ccccc1	·	–	·	–	·	·
CC(C)(C)OC(=O)NCCCCCNC(=O)c1nc[nH]c1C(=O)NCc1ccc(CNC(=O)OC(C)(C)C)cc1	–	–	–	72.2	–	–
CCn1c(C)nc2cc(-c3nc4n(n3)Cc3ccccc3-4)ccc21	87.5	·	85.9	·	94.8	90.7
N#Cc1ccc(/C=C2\CC3(OC(=O)c4cccc(F)c4)CCCN2C3)cc1 (stereo unspecified)	·	–	·	–	·	·
O=C(Cc1ccc(Cl)cc1)c1c[nH]c(C(=O)NCc2cccnc2)c1	–	88.0	–	–	–	–
O=C(CSc1nnc(COc2ccccc2)n1-c1ccccc1)Nc1ccc2c(c1)OCO2	·	–	·	–	·	·
CC(=NNC(=S)Nc1cccc(Cl)c1)c1ccccn1	56.8	–	67.3	–	–	–
COc1ccccc1C(=O)NCCC(=O)Nc1nc2ccccc2[nH]1	–	–	–	–	–	–
COc1ccc(-n2ncc3c(N4CCCCC4)ncnc32)cc1	55.9	·	66.8	·	–	64.2
CC1CC(C)CN(CCCNS(=O)(=O)c2cc3c(cc2Br)CCN3C(=O)C2CC2)C1 (stereo unspecified)	·	–	·	–	·	·
Oc1ccc2ccccc2c1C=NN1CCN(Cc2ccc(Cl)cc2)CC1	·	–	·	–	·	·
O=C(CC(Nc1ccc(Cl)cc1Cl)C(=O)O)c1ccccc1 (stereo unspecified)	–	–	64	–	–	63
CC(=O)Nc1cccc(-c2cc(NC(C)=O)c3ncc(-c4ccc(F)cc4)n3c2)c1	·	54.1	–	–	–	–
CCOC(=O)[C@]12CCCC=C1N(CCCOC)C(=O)[C@@H]2CC(=O)NCc1ccc(OC)c(OC)c1	·	–	·	–	·	·
CN(C)CCNC(=O)c1cccc2nc3c(ccc4ccccc43)nc12	–	–	–	–	–	65.9
CCOC(=O)C1CCN(C(=O)C(C)(C)NC(=O)Nc2ccc(OC)c(Cl)c2)CC1	·	·	·	–	·	·
Cc1cc(C(=O)NC2CCCc3c2cnn3-c2ccc(C)c(C)c2)no1 (stereo unspecified)	–	–	–	–	–	–
C=C(C)[C@@H]1CC2=C(OC)C(CC=C(C)C)(CC=C(C)C)C(=O)C(C(=O)c3ccccc3)=C2O1	·	–	·	–	·	·
C=CCN(CC=C)c1ncnc2[nH]ncc12	–	53.2	–	–	–	–
COc1ccc(C(=O)Nc2ccc(-c3ccc(C)o3)cc2)cc1S(=O)(=O)N1CCOCC1	–	–	–	75.1	–	–

High-throughput results as filed in PubChem BioAssay.
